Measured values: PubChem BioAssay (NCI)
The panel holds about 83,000 compounds, 20% with a hit somewhere; the sample as a whole holds those more often.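 Single-dose data. Exposure time 48 hours. Values below 10 considered active.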 Active and inactive are the calls of the source.

Key:
Assay in all cases: NCI-60 one-dose screen, 48 h (100 = growth as untreated, 0 = no growth, -100 = all killed)
Conditions in all cases: 10 µM unless noted
[1] = tested on: SK-MEL-2 melanoma
[2] = tested on: EKVX NSCLC
[3] = tested on: SN12C renal
[4] = tested on: UO-31 renal
[5] = tested on: TK-10 renal
[6] = tested on: CAKI-1 renal
[7] = tested on: A498 renal
[8] = tested on: CCRF-CEM leukemia
[9] = tested on: MOLT-4 leukemia

Measured: growth

N#CCC1=NC(c2cccs2)=Nc2ccccc2S1
inactive: [1] 96.9% | [2] 105% | [3] 86.6% | [4] 79.1% | [5] 117% | [6] 95.6% | [7] 90.9% | [8] 90.8% | [9] 92.5%

C=CCN=C(N)SCCCCCCSC(N)=NCC=C
inactive: [1] 80.5% | [2] 98.4% | [3] 97.4% | [4] 80.6% | [5] 79.6% | [6] 97.7% | [7] 79.3% | [8] 106% | [9] 81.8%

C=CCCC(=O)N1C=CC(=O)[C@H](O)[C@@H]1/C=C/c1ccccc1
inactive: [1] 77.7% [100 µM] | [2] 37.4% [100 µM] | [3] 42% [100 µM] | [4] 29% [100 µM] | [5] 54.9% [100 µM] | [6] 15.7% [100 µM] | [7] 83.4% [100 µM] | [8] 27.7% [100 µM] | [9] 36.5% [100 µM]

CC[C@@H](c1ccc2cc(OC)ccc2c1)C(C)(C)C(=O)F
inactive: [1] 94.8% | [2] 96.1% | [3] 105% | [4] 97% | [5] 126% | [6] 76.8% | [7] 98.4% | [8] 114% | [9] 99.2%

CC(O)c1ncc(/C=C2\SC(=S)N(Cc3ccccc3)C2=O)s1 (configuration not stated)
inactive: [1] 91% | [2] 101% | [3] 110% | [4] 85.8% | [5] 33.7% | [6] 93.4% | [8] 98.6% | [9] 108%

COc1ccc(C2=Nc3c(N)ncnc3NC(c3cccc(Nc4ccnc5cc(C(F)(F)F)ccc45)c3)C2)cc1 (configuration not stated)
inactive: [1] 73.7% | [2] 54% | [3] 63.9% | [4] 45.2% | [5] 95.6% | [6] 61.5% | [7] 65.2% | [8] 42.4% | [9] 19.7%

COc1cc(-c2nc(NC(C)=O)sc2-c2ccnc(NCCNS(=O)(=O)c3ccccc3)n2)ccc1Cl
active: [1] -12.6%
inactive: [2] 45.4% | [3] 48.2% | [4] 63.3% | [5] 39.5% | [6] 57.9% | [7] 27.1% | [8] 13% | [9] 15.5%

CC[C@H](Nc1nc(N)nc(C)c1C#N)c1nc2cccc(NCCCCCC(=O)NO)c2c(=O)n1-c1ccccc1
inactive: [1] 76.1% | [2] 75% | [3] 46.3% | [4] 30.1% | [5] 33.2% | [6] 35.9% | [8] 43.3% | [9] 30.7%
active: [7] -29.5%

O[C@@H](c1cc(C(F)(F)F)nc2c(C(F)(F)F)cccc12)[C@H]1CCCCN1
inactive: [1] 77% | [2] 69.7% | [3] 63.8% | [4] 50.4% | [5] 66% | [6] 76.5% | [7] 60% | [8] 73% | [9] 31.8%

COc1ccc(/C=C/C(=O)c2ccc(NC(=O)CSc3nnc(-c4cc(-c5ccccc5)nc5ccccc45)n3-c3ccccc3)cc2)cc1
inactive: [1] 107% | [2] 98% | [3] 92.7% | [4] 100% | [5] 112% | [6] 90% | [7] 85.3% | [8] 88.3% | [9] 80.2%

O=C1/C(=C/c2cccc([N+](=O)[O-])c2)COc2ccc(O)cc21
active: [8] 0.606%
inactive: [1] 91.3% | [2] 95.8% | [3] 13.1% | [4] 22.4% | [5] 87% | [6] 52.8% | [7] 102% | [9] 18.2%

NS(=O)(=O)c1ccc(N/C=C/C(=O)c2cc3ccccc3oc2=O)cc1
inactive: [1] 109% | [2] 84% | [3] 96% | [4] 62.4% | [5] 125% | [6] 80.1% | [7] 111% | [8] 108% | [9] 103%

N=C(N)c1ccc(-c2ccc(-c3ccc(Cl)cc3)o2)o1
inactive: [1] 82.1% | [2] 68.3% | [4] 46% | [5] 72.1% | [6] 54.2% | [7] 61.3%
active: [3] -58.9% | [8] -20.3% | [9] -28.9%

CCCCCCCC/C=C\CCCCCCCCOc1ccccc1CC(=O)NCC[N+]1(C)CCCCC1
inactive: [1] 88.2% | [2] 93.4% | [3] 43.2% | [4] 94.8% | [5] 75.8% | [6] 81.9% | [8] 23.1% | [9] 20.5%

CC1(C)CCC(S(=O)(=O)c2ccc3c(c2)/C(=N\O)c2cc(S(=O)(=O)N4CCN(c5ccc(F)cc5O)CC4)ccc2-3)CC1
active: [1] -85.6% | [2] -53% | [4] -91.4% | [5] -82% | [6] -76.1% | [7] -65.3% | [8] -63.4% | [9] -71.9%
inactive: [3] 19.8%

N#Cc1c(-c2ccccc2)nc2c(c(-c3ccccc3)nn2-c2ccccc2)c1-c1ccc(N2CCOCC2)cc1
inactive: [1] 102% | [2] 103% | [3] 93.4% | [4] 70.3% | [5] 101% | [6] 81.8% | [8] 64.6% | [9] 62.7%

CNCc1cccc2c1OCCOCCN(C)C(=O)CN(C)S(=O)(=O)c1ccc(cc1)-c1cnc(N)c(n1)C(=O)N2
active: [1] 4.91% | [8] -18.4% | [9] -1.69%
inactive: [2] 41.8% | [3] 20.7% | [4] 101% | [5] 11.5% | [6] 27.2% | [7] 70.3%

CCOC(=O)CSc1nc2sc3c(c2c(=O)n1-c1ccc([N+](=O)[O-])cc1)CCCCC3
inactive: [1] 90.9% | [2] 82.8% | [3] 84.3% | [4] 71.4% | [5] 84.7% | [6] 51.2% | [7] 85.3% | [8] 89% | [9] 97%

C=C(c1ccc(C(=O)O)cn1)c1cc2c(cc1C)C(C)(C)CCC2(C)C
inactive: [1] 84% | [2] 83.9% | [3] 95.7% | [4] 81.5% | [5] 131% | [6] 87.9% | [7] 80% | [8] 83.5% | [9] 95.7%

CCN(CC)S(=O)(=O)c1ccc(S(=O)(=O)N2CCC[C@@H](C(=O)N3CCN(C(=O)OC(C)(C)C)CC3)C2)cc1
inactive: [1] 101% | [2] 54.9% | [3] 87.4% | [4] 73.6% | [5] 78.6% | [6] 52.1% | [8] 66.9% | [9] 60.8%

N/C(=N\c1nc2ccccc2s1)NC(=NC1CCCCC1)NC1CCCCC1
inactive: [1] 41% | [2] 45.7% | [3] 33.8% | [4] 20.1% | [5] 69.2% | [6] 23.2% | [7] 45.8%
active: [8] -1.74% | [9] 4%

N#Cc1c(-c2ccccc2)cc(-c2ccccc2)n(CCCC(=O)NO)c1=O
active: [4] -24.8% | [7] -6.11%
inactive: [1] 34.1% | [2] 27.1% | [3] 25.8% | [5] 34.3% | [6] 10.6% | [8] 10.9% | [9] 14.1%

COc1cc2c(c(OC)c1OC)C(=O)N[C@@H]1[C@@H](O)[C@@H](O)[C@H](O)C[C@@H]21
inactive: [1] 117% | [2] 103% | [3] 104% | [4] 87.1% | [5] 98.5% | [6] 94.1% | [7] 112% | [8] 104% | [9] 104%

Cn1c(O)c(C(/C=C/c2ccccc2)=Nc2ccccc2N)c(=O)n(C)c1=O
active: [9] -43.5%
inactive: [1] 129% | [2] 82% | [3] 96.1% | [4] 83.4% | [5] 134% | [6] 102% | [8] 67.3%

C=C1C(=O)O[C@H]2[C@H]1CC/C(COC(=O)/C=C\C(=O)NCc1ccc(Cn3c(=O)sn(-c4ccccc4)c3=O)cc1)=C\CC[C@@]1(C)O[C@@H]21
inactive: [1] 89.8% | [2] 98.9% | [3] 83.1% | [4] 59.4% | [5] 67.1% | [6] 65.1% | [7] 91.2% | [9] 25.3%
active: [8] 1.9%

COc1ccc(-c2ccc(=O)oc2C#Cc2cc(OC)c(OC)c(OC)c2)cc1O
active: [6] -15.6% | [7] -0.779% | [8] 5.26%
inactive: [1] 29.6% | [2] 30.3% | [3] 21.2% | [4] 40.5% | [5] 52.5% | [9] 18.4%

COc1cc(N2C(=O)[C@H](c3ccccc3)C2c2ccc(SC)cc2)cc(OC)c1OC (some centres not stated)
active: [7] -4.14% | [8] 5.22% | [9] 2.92%
inactive: [1] 31.1% | [2] 33.7% | [3] 24.3% | [4] 32.5% | [5] 50.9% | [6] 21.3%

CC1=C(C(=O)n2c3ccccc3c3ccccc32)C(c2cccc([N+](=O)[O-])c2)C(C(=O)n2c3ccccc3c3ccccc32)=C(C)N1
inactive: [1] 102% | [2] 102% | [3] 99.9% | [4] 71.4% | [5] 104% | [6] 77.5% | [7] 93.1% | [8] 88.7% | [9] 83.1%

CCOC(=O)c1c2c(n3ccccc13)C(=O)c1ncccc1C2=O
inactive: [1] 65.6% | [2] 40.4% | [3] 10.3% | [5] 38.4% | [7] 30.7% | [8] 32.1% | [9] 31.9%
active: [4] 1.86% | [6] 9.11%

COc1ccc2nc3cc(Cl)ccc3c(NCCN)c2c1
inactive: [1] 98.5%
active: [2] -47.5% | [3] -60.4% | [4] -19.4% | [5] -76.2% | [6] -96.5% | [8] -13.3% | [9] -40.9%

O=c1[nH]c(-c2ccc(Cl)cc2)cn1-c1ccc(-n2cc(-c3ccc(Cl)cc3)[nH]c2=O)cc1
inactive: [1] 95.9% | [2] 109% | [3] 92% | [4] 105% | [5] 103% | [6] 65.1% | [7] 109% | [8] 107% | [9] 107%

Cc1[nH]c(C(=O)Nc2cccc(OC3CCNCC3)c2)c(Cl)c1Cl
inactive: [1] 88.4% | [2] 86.1% | [3] 70.3% | [4] 67.1% | [5] 123% | [6] 70.3% | [7] 25.1% | [8] 55.3% | [9] 41.5%

CC[C@]12C=CCN3CC[C@@]4(c5ccc(OC)cc5N(C)[C@H]4[C@@](O)(C(=O)OC)[C@@H]1OC(=O)CCCN1CCOCC1)[C@@H]32
inactive: [1] 109% | [2] 111% | [3] 105% | [4] 94.1% | [5] 99.8% | [6] 94.2% | [7] 113% | [8] 107% | [9] 102%

N=C(N)c1ccc(-c2ccc(-c3ccc(Cl)cc3Cl)s2)cc1F
inactive: [1] 55.8% | [2] 32.4% | [5] 91.5% | [7] 83.7%
active: [3] -27.9% | [4] -90.5% | [6] -82.8% | [8] -26.1% | [9] -47.2%

N#C/C(=C\c1ccc(Cl)cc1Cl)C(=O)Nc1ncc(Cc2ccc(Cl)c(Cl)c2)s1
inactive: [1] 88.8% | [2] 96.1% | [3] 92.2% | [4] 65.7% | [5] 80.7% | [6] 52.3% | [7] 101% | [8] 87.7% | [9] 92.9%

CN(C)c1ccc(/C=C/C(=O)c2ccccc2)cc1
inactive: [1] 93.5% | [2] 97.9% | [3] 84.8% | [4] 67.5% | [5] 74.5% | [6] 97.1% | [7] 74% | [8] 66.1% | [9] 76.3%

Cc1ccc(O)c(NC(=O)c2ccc(CNc3ccnc(C(F)(F)F)c3)cc2)c1
inactive: [1] 79.2% | [2] 60.5% | [3] 46.4% | [4] 32.6% | [5] 96.7% | [6] 41.8% | [7] 80.7% | [9] 25.1%
active: [8] 7.6%
